Screens deposited in PubChem BioAssay by National Center for Advancing Translational Sciences (NCATS).
Hits are enriched below; roughly 9.2% of the tested compounds scored in any of these assays.
ELG1 genotox = qHTS screen for small molecules that induce genotoxicity in human embryonic kidney (HEK293T) cells expressing luciferase-tagged ELG1. HEK293T ELG1-luciferase reporter, luminescence, 16 h. Potency, µM (doses to about 46 µM), for the others: at the top dose activity change, positive = activation, actives largely listed as activators. hit rate 1.3% among 330,000. AID 504466, 2011; note: % of control where 0% means no effect; nearly all actives have a fitted effect of over 60% in size
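After overnight (16 hr) compound treatment at 37 °C, ELG1-luciferase HEK293T cells were lysed with ONE-Glo; luminescence quantified 30 min later at room temperature.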
FLuc modulator = qHTS profiling assay for firefly luciferase inhibitor/activator using purifed enzyme and Km concentrations of substrates (counterscreen for miR-21 project); Luciferin 4-monooxygenase (Photinus pyralis), P08659; purified FLuc, Km substrates, luminescence inhibition; Potency, µM (highest dose often 57.5 µM), for inactives: at the highest dose activity change, negative = inhibition, actives largely listed as inhibitors; hit rate 6.9% among 360,000; AID 588342, 2011;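 note: plate controls were vehicle for no effect and reference inhibitor for full effect; nearly all actives have a fitted effect of over 55% in size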
Target sequence (P08659 whole entry, looked up): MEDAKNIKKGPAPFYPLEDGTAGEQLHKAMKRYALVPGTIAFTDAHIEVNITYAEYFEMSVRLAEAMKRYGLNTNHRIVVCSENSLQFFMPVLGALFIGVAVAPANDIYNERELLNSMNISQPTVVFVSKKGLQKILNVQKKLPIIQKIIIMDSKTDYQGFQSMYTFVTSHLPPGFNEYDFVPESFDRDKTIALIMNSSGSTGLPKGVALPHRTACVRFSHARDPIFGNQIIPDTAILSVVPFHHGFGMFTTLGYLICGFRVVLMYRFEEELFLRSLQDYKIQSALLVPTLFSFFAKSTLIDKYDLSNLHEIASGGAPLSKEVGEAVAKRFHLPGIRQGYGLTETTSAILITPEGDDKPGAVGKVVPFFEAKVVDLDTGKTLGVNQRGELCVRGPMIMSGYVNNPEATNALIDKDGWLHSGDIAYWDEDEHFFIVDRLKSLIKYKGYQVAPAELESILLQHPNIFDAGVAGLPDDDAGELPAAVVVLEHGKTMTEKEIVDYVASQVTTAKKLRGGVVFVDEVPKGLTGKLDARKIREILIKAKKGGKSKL
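Biochemical qHTS of compounds, final roughly 60 µM downward over six points, against 10 nM purified firefly luciferase using Km concentrations of substrates (10 uM D-luciferin, 10 uM ATP) in Tris acetate pH 7.5 buffer; luminescence output.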
Rab9 promoter act = qHTS Assay for Rab9 Promoter Activators; hit rate 2.8% among 320,000; Huh7 Rab9 promoter-luciferase reporter, luminescence, 24 h; Potency, µM (top dose mostly 9.22 µM), inactives show top-dose activation, negative = inhibition, hits mostly activators; AID 485297, 2010; note: % of control where 0% means no effect; nearly all actives have a fitted effect of over 60% in size
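Rab9 promoter-driven luciferase in stably transfected Huh7 cells; 1500 cells/well rested 2 h, exposed to compound in DMSO for 24 h at 37 °C, 5% CO2. Luminescence read 10 min after adding luciferase reagent at ambient temperature.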
NPC1 promoter act = qHTS Assay for NPC1 Promoter Activators; Huh7 NPC1 promoter luciferase reporter, 24 h; Potency, µM (top dose mostly 9.22 µM), for inactives: at the top dose activation, actives largely listed as activators; hit rate 2.4% among 320,000; note: % of control where 0% means no effect; nearly all actives have a fitted effect of over 60% in size
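Huh7 cells stably carrying NPC1 promoter–luciferase, plated in Opti-MEM with 10% FBS for 2 h, were exposed to compound in DMSO for 24 h at 37 °C; luciferase reagent was added for 10 min and luminescence read.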
ELG1 DNA repair = qHTS screen for small molecules that inhibit ELG1-dependent DNA repair in human embryonic kidney (HEK293T) cells expressing luciferase-tagged ELG1; hit rate 2.3% among 330,000; HEK293T ELG1-luciferase reporter, luminescence, 16 h; DNA damage induced by 5-fluorouridine; Potency, µM (doses to about 46.1 µM), for the others: at the highest dose activity change, negative = inhibition, hits mostly inhibitors; note: % is set by controls: 0 for no effect and ±100 for the full control effect; nearly all actives have a fitted effect of over 55% in size
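Reporter activity after DNA damage by 5-fluorouridine is monitored. Compound-treated cells incubate 16 hr at 37 °C, then ONE-Glo is added for 30 min before luminescence reading.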
SMN2 splice up = qHTS Assay for Enhancers of SMN2 Splice Variant Expression | HEK293 SMN2-luciferase splicing reporter, luminescence, 30-36 h | Potency, µM (top dose mostly 46.1 µM), for inactives: top-dose activity change, positive = activation, hits mostly activators | hit rate 2.8% among 210,000 | AID 1458, 2008; note: % of control where 0% means no effect; nearly all actives have a fitted effect of over 55% in size
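HEK293 cells carry an SMN2 minigene-luciferase reporter in which exon 7 inclusion puts luciferase in frame. Cells were seeded at 2000 cells/well, attached for 10-12 hours, then exposed to compounds for 30-36 hours at 37C before ONE-Glo luminescence.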
Numbers without * were called inactive; [ ] = another dose, or the depositor's remark. Calls come from the whole dose curve; as a rule, active = well fitted curve in the direction sought with a large enough effect; inconclusive = small, poorly fitted or top-dose-only effect, or another doubt; inactive = no such curve, though single readings can be large; an effect the other way counts as inactive or inconclusive. Potency is the fitted concentration of half-maximal effect.

COc1ccc2cc(CCOC3CCCCO3)ncc2c1 (configuration not stated) was read as ELG1 genotox inconclusive, FLuc modulator 2.7µM*, Rab9 promoter act 0.5µM*, NPC1 promoter act 0.32µM* and ELG1 DNA repair inconclusive.
CCCCCCCCCCn1c2c(c(=N)c3c1CCC3)CCC2 was read as ELG1 genotox -11%, FLuc modulator 3%, Rab9 promoter act -42%, NPC1 promoter act -42%, ELG1 DNA repair inconclusive and SMN2 splice up -55%.
For COCCCN=C1NN=C(c2cc(C)n(-c3ccccc3F)c2C)CS1 the results were ELG1 genotox -9%, FLuc modulator 2.4µM*, Rab9 promoter act 0.32µM*, NPC1 promoter act inconclusive, ELG1 DNA repair inconclusive and SMN2 splice up 16%.
For CCc1ccc2[nH]cc(S(=O)(=O)c3ccc(C(C)C)cc3)c(=O)c2c1 the results were FLuc modulator -17% and SMN2 splice up -13%.
`Cc1ccc(SCc2nc(-c3ccncc3)no2)cc1` gave ELG1 genotox 0%, FLuc modulator 4%[2.3 µM], Rab9 promoter act 3%, NPC1 promoter act 0%, ELG1 DNA repair 12% and SMN2 splice up -14%.
`CC(C)(C)C1CCC(OCC(O)CN2CCN(c3ccccn3)CC2)CC1` (configuration not stated) gave ELG1 genotox -12%, FLuc modulator -2%, Rab9 promoter act 10%, NPC1 promoter act -9%, ELG1 DNA repair -1% and SMN2 splice up -15%.
`CC(C)(C)c1ccc(/C=N/N2CCN(c3ccccn3)CC2)cc1` gave ELG1 genotox -5%, FLuc modulator -7%, Rab9 promoter act -5%, NPC1 promoter act -4% and ELG1 DNA repair inconclusive.
COc1cccc(-c2ncc3ccccc3c2COC(=O)c2ccc(C(F)(F)F)cc2)c1 was read as ELG1 genotox 2%, FLuc modulator 4%, Rab9 promoter act -3%, NPC1 promoter act -1% and ELG1 DNA repair 21µM*.
`Cn1cc(C(=O)c2ccc(Cl)cc2Cl)cc1C(=O)N/N=C(\N)COc1ccc(Cl)cc1` gave ELG1 genotox -13%, FLuc modulator 3%, Rab9 promoter act -3%, NPC1 promoter act -7% and ELG1 DNA repair 18µM*.
Screening O=C(CCl)N(c1ccccc1)C1CCCCC1 returned ELG1 genotox -20%, FLuc modulator -3%, Rab9 promoter act -48%, NPC1 promoter act -37%, ELG1 DNA repair 16µM* and SMN2 splice up -108%.
For CC(=O)N1CCc2c(sc3c2c(=O)n(-c2ccccc2)c(=O)n3Cc2cccc(C(F)(F)F)c2)C1 the results were FLuc modulator 0% and SMN2 splice up 21%.
`Cc1c(NC(=O)CSc2nnc3c4ccccc4n(CCc4ccccc4)c3n2)c(=O)n(-c2ccccc2)n1C` gave ELG1 genotox -12%, FLuc modulator 6%, Rab9 promoter act 13%, NPC1 promoter act -5%, ELG1 DNA repair inconclusive and SMN2 splice up 3.2µM*.
COc1ccc(OC)c(NC(=O)CSc2nc(=O)n(CCN(C)C)c3c2CCC3)c1 was read as FLuc modulator -2%.
Screening Cc1nn(-c2ccccc2)c(OC(=O)C(C)C)c1Sc1ccc(Cl)cc1 returned FLuc modulator 13µM* and SMN2 splice up 1%.
Cn1c(CC(=O)NNC(=O)c2cncc(Br)c2)nc2ccccc21 was read as ELG1 genotox 2% and ELG1 DNA repair 17%.
`O=C(Cc1ccccc1)Nc1ccc(NC(=O)c2ccccc2)nc1` gave ELG1 genotox inconclusive, FLuc modulator inconclusive, Rab9 promoter act 2.2µM*, NPC1 promoter act 2.8µM* and ELG1 DNA repair inconclusive.
CC(C)CC(C(=O)NC(C)(C)C)N(Cc1ccccc1Cl)C(=O)c1snc(C(N)=O)c1N (configuration not stated) was read as ELG1 genotox -9%, FLuc modulator 0%, Rab9 promoter act 7%, NPC1 promoter act -1% and ELG1 DNA repair inconclusive.
For c1ccc2c(N3CCOCC3)nc(-c3ccncc3)nc2c1 the results were ELG1 genotox -5%, FLuc modulator 1%, Rab9 promoter act 4%, NPC1 promoter act -4%, ELG1 DNA repair 6.5µM* and SMN2 splice up 26%.
`Cc1ccc(OCC(=O)Nc2cccc(-c3nc4ccccc4s3)c2)cc1` gave FLuc modulator 9.5µM*.
Screening COc1cccc2cc(C(=O)OCc3ccccc3)c(=O)oc12 returned ELG1 genotox 4%, FLuc modulator 6µM*, Rab9 promoter act 11%, NPC1 promoter act 2% and ELG1 DNA repair 26%.
For CCOc1ccc(N(Cc2nnc3n2CCCCC3)C(=O)Nc2cccc(C)c2)cc1 the results were ELG1 genotox 8%, FLuc modulator -2%, Rab9 promoter act -6%, NPC1 promoter act -4%, ELG1 DNA repair inconclusive and SMN2 splice up -4%.
CCc1nnc(NS(=O)(=O)c2ccc(Nc3ccc4nonc4c3[N+](=O)[O-])cc2)s1 was read as ELG1 genotox -1%, FLuc modulator -15%, Rab9 promoter act -1%, NPC1 promoter act 1%, ELG1 DNA repair -2% and SMN2 splice up -9%.
`Cc1nc2nc(SCc3ccc(F)cc3Cl)nn2c(C)c1Cc1ccccc1` gave FLuc modulator -11%.
CCOc1ccc(/C=N/NC(=O)c2ccc(CSc3nc4ccccc4[nH]3)cc2)cc1 was read as ELG1 genotox -2%, FLuc modulator 6.7µM*, Rab9 promoter act 12%, NPC1 promoter act 4%, ELG1 DNA repair -9% and SMN2 splice up -7%.
Screening O=C(NCc1ccccc1)Nc1cccn(Cc2ccc(Cl)cc2)c1=O returned ELG1 genotox -1%, FLuc modulator inconclusive, Rab9 promoter act -29%, NPC1 promoter act -11% and ELG1 DNA repair 9%.
